Data from PubChem BioAssay AID493042 (Johns Hopkins Ion Channel Center, 2011).
Entries with a potency or affinity are not part of this list. Calls of active or inactive are those of the source.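 The calls were made as follows: active = potentiation or inhibition seen at some tested dose and a dose response curve obtained; inactive = no potentiation or inhibition at any dose, or no curve.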

molecular target: Potassium voltage-gated channel subfamily KQT member 1 (Homo sapiens) + Potassium voltage-gated channel subfamily E member 1 (Homo sapiens) (UniProt P15382+P51787); test: KCNQ1/KCNE1 channel current potentiation, dose response, selectivity assay for KCNQ2 activator project, automated patch clamp, CHO cells (AID 493042); conditions: series mostly up to 30 µM
Sequence (O88943 whole entry, looked up): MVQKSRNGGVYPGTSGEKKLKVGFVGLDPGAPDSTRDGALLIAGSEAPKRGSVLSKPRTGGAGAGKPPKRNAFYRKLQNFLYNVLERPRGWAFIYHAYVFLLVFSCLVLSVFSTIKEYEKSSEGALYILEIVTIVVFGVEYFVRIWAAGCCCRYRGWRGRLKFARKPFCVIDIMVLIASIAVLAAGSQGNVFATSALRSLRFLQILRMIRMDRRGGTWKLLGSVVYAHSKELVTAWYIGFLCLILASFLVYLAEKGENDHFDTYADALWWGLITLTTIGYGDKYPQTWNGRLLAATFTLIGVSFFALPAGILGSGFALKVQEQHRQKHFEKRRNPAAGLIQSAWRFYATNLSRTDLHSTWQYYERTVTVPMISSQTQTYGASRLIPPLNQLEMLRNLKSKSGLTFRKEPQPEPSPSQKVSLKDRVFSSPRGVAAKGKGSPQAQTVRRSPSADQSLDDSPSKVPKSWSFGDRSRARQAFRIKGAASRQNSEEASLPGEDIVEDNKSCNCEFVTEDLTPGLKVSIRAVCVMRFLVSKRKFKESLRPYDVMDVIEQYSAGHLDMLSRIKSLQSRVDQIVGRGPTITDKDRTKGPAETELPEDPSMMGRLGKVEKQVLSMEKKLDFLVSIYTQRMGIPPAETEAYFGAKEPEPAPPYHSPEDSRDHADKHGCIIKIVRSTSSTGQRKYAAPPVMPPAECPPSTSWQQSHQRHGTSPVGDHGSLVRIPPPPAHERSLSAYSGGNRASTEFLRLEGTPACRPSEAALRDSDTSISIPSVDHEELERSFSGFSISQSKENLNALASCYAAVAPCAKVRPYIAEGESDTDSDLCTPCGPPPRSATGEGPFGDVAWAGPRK
Sequence (P51787 whole entry, looked up): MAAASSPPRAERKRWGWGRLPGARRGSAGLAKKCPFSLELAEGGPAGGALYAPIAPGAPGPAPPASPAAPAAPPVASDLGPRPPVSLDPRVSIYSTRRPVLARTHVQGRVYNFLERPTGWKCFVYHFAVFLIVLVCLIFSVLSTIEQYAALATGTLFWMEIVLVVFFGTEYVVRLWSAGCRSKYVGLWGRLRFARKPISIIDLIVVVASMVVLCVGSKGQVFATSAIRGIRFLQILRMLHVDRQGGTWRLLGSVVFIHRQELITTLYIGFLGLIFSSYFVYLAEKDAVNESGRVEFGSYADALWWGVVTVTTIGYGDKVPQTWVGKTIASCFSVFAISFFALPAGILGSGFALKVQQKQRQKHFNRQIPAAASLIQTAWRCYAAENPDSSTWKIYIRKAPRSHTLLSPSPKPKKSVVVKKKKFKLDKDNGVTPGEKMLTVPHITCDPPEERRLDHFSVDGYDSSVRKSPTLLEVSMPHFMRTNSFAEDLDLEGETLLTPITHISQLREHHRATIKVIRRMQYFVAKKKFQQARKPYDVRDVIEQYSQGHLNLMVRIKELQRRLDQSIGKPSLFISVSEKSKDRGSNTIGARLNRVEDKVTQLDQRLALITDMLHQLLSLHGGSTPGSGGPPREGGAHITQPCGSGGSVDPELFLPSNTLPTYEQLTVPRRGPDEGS

outcome, inactive:
Cc1cccc(C)c1NC(=O)C1CC2CCC1C2 (stereo not drawn), CCCCC(=O)Nc1c(C)cc(C)cc1Cl, Cc1cc(C)c(NC(=O)CC(C)(C)C)c(Cl)c1
